# What was measured:
# Experiment in all cases: DAPPL (digital affinity profiling via proximity ligation, sequencing); 10 mM Tris-HCl pH 7.5, 50 mM NaCl, 1 mM DTT, 4% glycerol, room temperature, 30 min; GST-TFs on glutathione beads, 16-mer random dsDNA library, 0.1% formaldehyde crosslink after washing; high values mean tight binding
# ELK1 = target: T1, ELK1 (Homo sapiens, UniProt P19419 1-428); conditions: protein: recombinant; tags: N-terminal GST; dsDNA, one strand shown
# T1 sequence: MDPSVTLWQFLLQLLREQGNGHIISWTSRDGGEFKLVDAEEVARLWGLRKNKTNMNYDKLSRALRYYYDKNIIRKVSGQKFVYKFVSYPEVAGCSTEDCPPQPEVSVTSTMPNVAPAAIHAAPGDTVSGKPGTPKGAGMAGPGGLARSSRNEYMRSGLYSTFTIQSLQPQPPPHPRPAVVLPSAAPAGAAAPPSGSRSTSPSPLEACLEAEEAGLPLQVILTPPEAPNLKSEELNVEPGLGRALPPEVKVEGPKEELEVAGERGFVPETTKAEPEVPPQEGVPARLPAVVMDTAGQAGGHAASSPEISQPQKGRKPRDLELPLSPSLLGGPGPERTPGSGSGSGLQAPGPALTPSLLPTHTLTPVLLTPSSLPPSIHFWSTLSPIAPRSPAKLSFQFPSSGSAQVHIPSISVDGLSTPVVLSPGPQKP
# Summary of the method: (§1)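 Sequencing on an Illumina NextSeq500 followed washing, crosslinking with 0.1% formaldehyde, proximity ligation (BsaI/T4 ligase, 1 h, 37 °C) and PCR amplification of pools that had been incubated for 30 min at room temperature with 200 nmole of a random double-stranded 16-mer DNA library in Tris/NaCl/DTT/glycerol buffer. Each pool held DNA-barcoded human transcription factors, expressed in yeast as GST fusions and captured on glutathione beads, plus a tag-only sample. Binding signal is a hexamer's read frequency for a factor divided by its frequency in the tag-only sample.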
# GABPA = target: T2, GABPA (Homo sapiens, UniProt Q06546 1-454); conditions: protein: recombinant; tags: N-terminal GST; dsDNA, one strand shown
# T2 sequence: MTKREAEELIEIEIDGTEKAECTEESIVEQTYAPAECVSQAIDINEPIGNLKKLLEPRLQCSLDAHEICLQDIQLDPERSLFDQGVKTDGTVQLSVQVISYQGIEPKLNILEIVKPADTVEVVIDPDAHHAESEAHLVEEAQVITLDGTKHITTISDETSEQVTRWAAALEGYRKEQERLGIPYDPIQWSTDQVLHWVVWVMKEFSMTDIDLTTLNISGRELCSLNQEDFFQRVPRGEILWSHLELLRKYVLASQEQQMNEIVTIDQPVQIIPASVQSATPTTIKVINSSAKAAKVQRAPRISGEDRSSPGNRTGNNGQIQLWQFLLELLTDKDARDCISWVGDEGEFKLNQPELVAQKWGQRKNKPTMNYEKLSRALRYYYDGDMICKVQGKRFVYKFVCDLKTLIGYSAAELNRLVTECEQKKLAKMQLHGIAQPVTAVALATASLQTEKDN
# Summary of the method: as §1
# ERG = target: T3, ERG (Homo sapiens, UniProt P11308 1-479); conditions: protein: recombinant; tags: N-terminal GST; dsDNA, one strand shown
# T3 sequence: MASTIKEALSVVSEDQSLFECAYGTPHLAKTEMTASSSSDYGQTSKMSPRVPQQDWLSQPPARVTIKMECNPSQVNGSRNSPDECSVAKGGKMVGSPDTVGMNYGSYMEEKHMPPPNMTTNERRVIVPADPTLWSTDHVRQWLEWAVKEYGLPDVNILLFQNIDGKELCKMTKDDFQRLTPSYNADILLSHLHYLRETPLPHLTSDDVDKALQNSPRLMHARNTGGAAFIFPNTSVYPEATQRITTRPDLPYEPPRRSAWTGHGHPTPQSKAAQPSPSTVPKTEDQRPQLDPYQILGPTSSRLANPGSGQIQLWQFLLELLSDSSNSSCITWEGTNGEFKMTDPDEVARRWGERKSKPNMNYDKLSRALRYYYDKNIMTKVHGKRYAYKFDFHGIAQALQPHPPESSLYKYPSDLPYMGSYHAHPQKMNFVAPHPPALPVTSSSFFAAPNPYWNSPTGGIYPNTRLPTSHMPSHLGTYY
# Summary of the method: as §1
# ELF1 = ELF1 (Homo sapiens, UniProt P32519 1-619); conditions: protein: recombinant; tags: N-terminal GST; dsDNA, one strand shown
# Summary of the method: as §1
# EHF = target: T4, EHF (Homo sapiens, UniProt Q9NZC4 1-300); conditions: protein: recombinant; tags: N-terminal GST; dsDNA, one strand shown
# T4 sequence: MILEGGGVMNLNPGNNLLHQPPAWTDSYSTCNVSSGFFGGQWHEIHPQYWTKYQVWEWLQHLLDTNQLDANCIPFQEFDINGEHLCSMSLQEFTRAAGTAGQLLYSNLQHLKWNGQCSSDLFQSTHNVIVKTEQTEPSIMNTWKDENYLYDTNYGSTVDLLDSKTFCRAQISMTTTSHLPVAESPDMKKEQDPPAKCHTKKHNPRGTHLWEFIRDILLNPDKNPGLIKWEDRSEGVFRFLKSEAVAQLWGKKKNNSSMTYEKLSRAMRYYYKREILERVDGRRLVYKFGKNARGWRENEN
# Summary of the method: as §1
# SPIB = SPIB (Homo sapiens, UniProt Q01892 1-262); conditions: protein: recombinant; tags: N-terminal GST; dsDNA, one strand shown
# Summary of the method: as §1
# HSF1 = HSF1 (Homo sapiens, UniProt Q00613 1-529); conditions: protein: recombinant; tags: N-terminal GST; chain copies: 3; dsDNA, one strand shown
# Summary of the method: as §1
# ELF4 = ELF4 (Homo sapiens, UniProt Q99607 1-663); conditions: protein: recombinant; tags: N-terminal GST; dsDNA, one strand shown
# Summary of the method: as §1
# ELK4 = target: T5, ELK4 (Homo sapiens, UniProt P28324-2 1-405); conditions: protein: recombinant; tags: N-terminal GST; dsDNA, one strand shown
# T5 sequence: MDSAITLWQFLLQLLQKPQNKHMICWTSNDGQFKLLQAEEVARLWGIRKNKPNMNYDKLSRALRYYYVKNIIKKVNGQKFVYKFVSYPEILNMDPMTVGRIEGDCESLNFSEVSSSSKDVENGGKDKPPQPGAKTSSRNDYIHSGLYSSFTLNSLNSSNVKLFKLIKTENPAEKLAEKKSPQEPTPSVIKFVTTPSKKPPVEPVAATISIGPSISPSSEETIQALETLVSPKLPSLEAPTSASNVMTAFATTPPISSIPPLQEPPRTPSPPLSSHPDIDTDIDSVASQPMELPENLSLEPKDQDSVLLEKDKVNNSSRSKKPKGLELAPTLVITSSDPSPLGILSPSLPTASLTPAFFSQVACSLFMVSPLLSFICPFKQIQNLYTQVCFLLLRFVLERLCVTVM
# Summary of the method: as §1
# ELF3 = target: T6, ELF3 (Homo sapiens, UniProt P78545 1-371); conditions: protein: recombinant; tags: N-terminal GST; dsDNA, one strand shown
# T6 sequence: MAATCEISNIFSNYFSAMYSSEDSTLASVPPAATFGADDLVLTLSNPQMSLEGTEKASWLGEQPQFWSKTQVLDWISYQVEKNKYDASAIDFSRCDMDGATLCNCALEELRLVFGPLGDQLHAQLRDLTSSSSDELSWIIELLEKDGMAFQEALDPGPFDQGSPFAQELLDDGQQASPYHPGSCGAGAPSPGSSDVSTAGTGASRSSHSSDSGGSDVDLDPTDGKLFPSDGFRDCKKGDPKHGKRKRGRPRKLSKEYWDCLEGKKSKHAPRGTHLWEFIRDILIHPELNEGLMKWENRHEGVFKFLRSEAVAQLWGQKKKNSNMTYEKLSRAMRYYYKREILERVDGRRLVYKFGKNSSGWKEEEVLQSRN
# Summary of the method: as §1
# CRX = CRX (Homo sapiens, UniProt O43186 1-299); conditions: protein: recombinant; tags: N-terminal GST; dsDNA, one strand shown
# Summary of the method: as §1
# ETV1 = ETV1 (Homo sapiens, UniProt P50549 1-477); conditions: protein: recombinant; tags: N-terminal GST; dsDNA, one strand shown
# Summary of the method: as §1
# ERF = target: T7, ERF (Homo sapiens, UniProt P50548 1-548); conditions: protein: recombinant; tags: N-terminal GST; dsDNA, one strand shown
# T7 sequence: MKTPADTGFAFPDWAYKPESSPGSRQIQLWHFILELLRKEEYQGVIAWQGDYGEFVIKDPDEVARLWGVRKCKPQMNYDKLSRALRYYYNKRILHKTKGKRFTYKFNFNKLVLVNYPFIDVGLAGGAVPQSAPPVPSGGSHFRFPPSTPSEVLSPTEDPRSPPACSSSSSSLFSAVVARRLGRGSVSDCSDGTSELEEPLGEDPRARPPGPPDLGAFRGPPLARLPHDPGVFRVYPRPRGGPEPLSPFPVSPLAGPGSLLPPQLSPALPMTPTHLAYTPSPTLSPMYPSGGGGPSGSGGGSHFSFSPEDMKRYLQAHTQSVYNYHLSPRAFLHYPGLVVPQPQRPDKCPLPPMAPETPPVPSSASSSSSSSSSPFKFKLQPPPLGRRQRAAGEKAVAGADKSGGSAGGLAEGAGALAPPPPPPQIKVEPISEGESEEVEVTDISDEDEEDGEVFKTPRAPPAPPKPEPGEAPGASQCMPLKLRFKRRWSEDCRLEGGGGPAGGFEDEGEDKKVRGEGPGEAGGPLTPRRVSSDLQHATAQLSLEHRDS
# Summary of the method: as §1
# ETV3L = target: T8, ETV3L (Homo sapiens, UniProt Q6ZN32 1-361); conditions: protein: recombinant; tags: N-terminal GST; dsDNA, one strand shown
# T8 sequence: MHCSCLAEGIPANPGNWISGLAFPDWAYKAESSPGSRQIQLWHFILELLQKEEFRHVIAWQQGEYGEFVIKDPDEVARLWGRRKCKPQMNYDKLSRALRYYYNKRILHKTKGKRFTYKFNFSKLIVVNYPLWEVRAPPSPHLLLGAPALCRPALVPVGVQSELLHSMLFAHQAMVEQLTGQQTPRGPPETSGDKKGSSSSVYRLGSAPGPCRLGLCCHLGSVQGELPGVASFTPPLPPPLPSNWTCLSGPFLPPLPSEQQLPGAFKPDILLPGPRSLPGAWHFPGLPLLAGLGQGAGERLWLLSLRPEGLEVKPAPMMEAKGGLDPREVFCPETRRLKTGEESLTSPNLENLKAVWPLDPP
# Summary of the method: as §1
# SPDEF = target: T9, SPDEF (Homo sapiens, UniProt O95238 1-335); conditions: protein: recombinant; tags: N-terminal GST; dsDNA, one strand shown
# T9 sequence: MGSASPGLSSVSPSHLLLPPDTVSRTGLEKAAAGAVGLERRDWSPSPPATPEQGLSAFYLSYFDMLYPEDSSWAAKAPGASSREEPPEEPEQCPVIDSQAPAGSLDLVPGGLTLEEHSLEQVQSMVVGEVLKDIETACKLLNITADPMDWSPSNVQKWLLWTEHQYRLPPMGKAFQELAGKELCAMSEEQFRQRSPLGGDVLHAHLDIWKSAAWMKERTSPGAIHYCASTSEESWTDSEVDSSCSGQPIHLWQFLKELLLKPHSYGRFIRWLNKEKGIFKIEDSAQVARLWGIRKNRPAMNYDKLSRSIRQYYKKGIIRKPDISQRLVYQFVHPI
# Summary of the method: as §1
# ETV7 = target: T10, ETV7 (Homo sapiens, UniProt Q9Y603 1-341); conditions: protein: recombinant; tags: N-terminal GST; dsDNA, one strand shown
# T10 sequence: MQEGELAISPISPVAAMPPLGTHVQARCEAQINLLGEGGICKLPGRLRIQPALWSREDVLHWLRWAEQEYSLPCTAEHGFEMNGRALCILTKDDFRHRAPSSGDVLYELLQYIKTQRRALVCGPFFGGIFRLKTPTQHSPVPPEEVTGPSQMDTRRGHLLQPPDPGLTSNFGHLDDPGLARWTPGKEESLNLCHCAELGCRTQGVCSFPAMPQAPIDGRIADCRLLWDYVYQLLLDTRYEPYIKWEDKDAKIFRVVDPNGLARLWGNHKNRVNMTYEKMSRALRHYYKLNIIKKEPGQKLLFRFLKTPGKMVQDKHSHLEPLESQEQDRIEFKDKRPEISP
# Summary of the method: as §1
# ELF5 = target: T11, ELF5 (Homo sapiens, UniProt Q9UKW6-2 1-255); conditions: protein: recombinant; tags: N-terminal GST; dsDNA, one strand shown
# T11 sequence: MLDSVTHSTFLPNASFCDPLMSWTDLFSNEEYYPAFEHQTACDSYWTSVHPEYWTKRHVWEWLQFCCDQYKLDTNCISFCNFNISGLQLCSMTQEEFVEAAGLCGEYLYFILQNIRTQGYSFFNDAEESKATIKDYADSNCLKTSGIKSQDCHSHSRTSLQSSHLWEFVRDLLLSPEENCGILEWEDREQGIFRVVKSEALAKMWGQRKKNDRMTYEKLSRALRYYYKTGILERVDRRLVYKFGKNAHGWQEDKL
# Summary of the method: as §1
# ETV3 = target: T12, ETV3 (Homo sapiens, UniProt P41162-2 1-143); conditions: protein: recombinant; tags: N-terminal GST; dsDNA, one strand shown
# T12 sequence: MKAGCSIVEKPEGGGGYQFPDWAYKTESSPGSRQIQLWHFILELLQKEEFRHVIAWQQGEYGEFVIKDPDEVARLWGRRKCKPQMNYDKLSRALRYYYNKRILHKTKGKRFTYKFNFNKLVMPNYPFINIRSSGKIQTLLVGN
# Summary of the method: as §1
# Chain of ETV1 (P50549 whole entry): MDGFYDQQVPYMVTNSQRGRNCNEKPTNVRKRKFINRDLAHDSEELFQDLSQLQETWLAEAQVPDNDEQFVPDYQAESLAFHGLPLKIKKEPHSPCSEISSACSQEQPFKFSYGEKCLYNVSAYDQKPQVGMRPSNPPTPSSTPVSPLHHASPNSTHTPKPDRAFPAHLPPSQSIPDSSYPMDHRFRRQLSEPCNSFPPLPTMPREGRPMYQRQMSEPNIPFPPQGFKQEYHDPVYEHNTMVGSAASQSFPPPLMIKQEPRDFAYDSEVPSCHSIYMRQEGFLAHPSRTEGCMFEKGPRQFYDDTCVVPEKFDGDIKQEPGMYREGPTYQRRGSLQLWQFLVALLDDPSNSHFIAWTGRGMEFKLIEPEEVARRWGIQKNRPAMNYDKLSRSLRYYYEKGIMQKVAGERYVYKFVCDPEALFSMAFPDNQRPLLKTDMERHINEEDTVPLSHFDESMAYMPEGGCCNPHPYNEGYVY
# Chain of CRX (O43186 whole entry): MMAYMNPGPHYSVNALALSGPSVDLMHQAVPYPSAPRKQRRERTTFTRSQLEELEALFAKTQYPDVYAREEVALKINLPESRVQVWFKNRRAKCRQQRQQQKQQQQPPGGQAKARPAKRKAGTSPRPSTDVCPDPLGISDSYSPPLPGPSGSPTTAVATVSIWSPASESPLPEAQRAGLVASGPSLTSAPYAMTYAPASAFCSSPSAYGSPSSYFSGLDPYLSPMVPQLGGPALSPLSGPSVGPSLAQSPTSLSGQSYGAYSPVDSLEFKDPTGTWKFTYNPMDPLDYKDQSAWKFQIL
# Chain of HSF1 (Q00613 whole entry): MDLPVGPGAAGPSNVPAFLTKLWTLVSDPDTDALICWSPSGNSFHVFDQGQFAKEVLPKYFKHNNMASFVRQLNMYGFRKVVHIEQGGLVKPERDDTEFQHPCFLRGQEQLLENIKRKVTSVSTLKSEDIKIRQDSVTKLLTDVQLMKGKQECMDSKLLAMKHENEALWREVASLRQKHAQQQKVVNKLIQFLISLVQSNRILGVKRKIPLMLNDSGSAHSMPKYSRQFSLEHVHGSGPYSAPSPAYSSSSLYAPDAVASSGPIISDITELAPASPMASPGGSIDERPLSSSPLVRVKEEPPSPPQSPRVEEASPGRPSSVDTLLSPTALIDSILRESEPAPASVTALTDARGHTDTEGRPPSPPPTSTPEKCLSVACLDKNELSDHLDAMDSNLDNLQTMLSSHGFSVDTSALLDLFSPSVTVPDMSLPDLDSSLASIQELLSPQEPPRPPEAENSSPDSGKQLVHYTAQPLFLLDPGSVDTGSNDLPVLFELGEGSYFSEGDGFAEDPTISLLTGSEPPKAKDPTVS
# Chain of SPIB (Q01892 whole entry): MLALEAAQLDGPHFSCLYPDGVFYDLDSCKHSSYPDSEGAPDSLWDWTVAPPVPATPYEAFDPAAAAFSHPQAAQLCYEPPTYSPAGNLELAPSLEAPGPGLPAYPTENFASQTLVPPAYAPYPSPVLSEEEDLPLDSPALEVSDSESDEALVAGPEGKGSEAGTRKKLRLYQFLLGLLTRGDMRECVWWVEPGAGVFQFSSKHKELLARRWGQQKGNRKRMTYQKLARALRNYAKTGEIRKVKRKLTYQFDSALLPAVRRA
# Chain of ELF4 (Q99607 whole entry): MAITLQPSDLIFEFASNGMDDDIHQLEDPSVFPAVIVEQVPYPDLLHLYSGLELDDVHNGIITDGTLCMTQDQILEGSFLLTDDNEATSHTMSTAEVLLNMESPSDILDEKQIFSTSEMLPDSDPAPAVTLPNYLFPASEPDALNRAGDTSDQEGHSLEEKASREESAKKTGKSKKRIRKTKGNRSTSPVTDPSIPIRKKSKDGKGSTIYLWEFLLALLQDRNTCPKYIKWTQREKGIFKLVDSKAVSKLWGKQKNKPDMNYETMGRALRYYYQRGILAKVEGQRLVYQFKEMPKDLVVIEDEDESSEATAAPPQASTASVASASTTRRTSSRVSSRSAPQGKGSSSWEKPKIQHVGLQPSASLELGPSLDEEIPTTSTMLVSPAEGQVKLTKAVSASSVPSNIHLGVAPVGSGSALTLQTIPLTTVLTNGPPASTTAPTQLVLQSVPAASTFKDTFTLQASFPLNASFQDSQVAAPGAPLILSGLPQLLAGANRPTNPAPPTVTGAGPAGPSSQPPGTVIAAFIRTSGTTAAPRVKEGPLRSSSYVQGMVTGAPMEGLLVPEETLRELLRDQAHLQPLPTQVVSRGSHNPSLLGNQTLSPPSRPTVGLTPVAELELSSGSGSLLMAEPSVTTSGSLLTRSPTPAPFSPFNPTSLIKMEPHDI
# Chain of ELF1 (P32519 whole entry): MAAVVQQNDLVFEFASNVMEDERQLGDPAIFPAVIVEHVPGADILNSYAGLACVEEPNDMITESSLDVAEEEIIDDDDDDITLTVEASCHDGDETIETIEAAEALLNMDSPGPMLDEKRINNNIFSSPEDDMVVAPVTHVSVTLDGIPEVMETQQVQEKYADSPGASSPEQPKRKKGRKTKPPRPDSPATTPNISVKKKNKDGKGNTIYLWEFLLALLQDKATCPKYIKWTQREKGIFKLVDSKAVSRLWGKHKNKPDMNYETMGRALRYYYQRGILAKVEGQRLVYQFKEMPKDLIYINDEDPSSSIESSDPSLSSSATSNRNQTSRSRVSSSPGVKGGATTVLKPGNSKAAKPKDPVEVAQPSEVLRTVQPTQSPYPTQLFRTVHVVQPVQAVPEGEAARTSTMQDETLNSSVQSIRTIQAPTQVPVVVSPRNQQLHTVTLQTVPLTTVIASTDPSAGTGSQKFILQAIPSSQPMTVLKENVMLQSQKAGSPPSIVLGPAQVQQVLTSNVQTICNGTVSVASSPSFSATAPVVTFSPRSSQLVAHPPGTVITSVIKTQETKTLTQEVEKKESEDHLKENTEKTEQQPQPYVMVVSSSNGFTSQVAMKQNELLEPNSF
sequence,measurement,setting,value
GCGAAT,binding signal,ELK1,"1.07 fold enrichment (6-mer frequency, TF over GST control)"
same,binding signal,GABPA,"1.05 fold enrichment (6-mer frequency, TF over GST control)"
same,binding signal,ERG,"1.08 fold enrichment (6-mer frequency, TF over GST control)"
same,binding signal,ELF1,"1.11 fold enrichment (6-mer frequency, TF over GST control)"
same,binding signal,EHF,"1.17 fold enrichment (6-mer frequency, TF over GST control)"
same,binding signal,SPIB,"1 fold enrichment (6-mer frequency, TF over GST control)"
same,binding signal,HSF1,"1.27 fold enrichment (6-mer frequency, TF over GST control)"
same,binding signal,ELF4,"1.02 fold enrichment (6-mer frequency, TF over GST control)"
same,binding signal,ELK4,"1.17 fold enrichment (6-mer frequency, TF over GST control)"
same,binding signal,ELF3,"1.12 fold enrichment (6-mer frequency, TF over GST control)"
same,binding signal,CRX,"1.08 fold enrichment (6-mer frequency, TF over GST control)"
same,binding signal,ETV1,"1.04 fold enrichment (6-mer frequency, TF over GST control)"
same,binding signal,ERF,"1.05 fold enrichment (6-mer frequency, TF over GST control)"
same,binding signal,ETV3L,"1.06 fold enrichment (6-mer frequency, TF over GST control)"
same,binding signal,SPDEF,"1.08 fold enrichment (6-mer frequency, TF over GST control)"
same,binding signal,ETV7,"1.04 fold enrichment (6-mer frequency, TF over GST control)"
same,binding signal,ELF5,"1.04 fold enrichment (6-mer frequency, TF over GST control)"
same,binding signal,ETV3,"1.07 fold enrichment (6-mer frequency, TF over GST control)"
